Growth data for 27 molecules are collected here from PubChem BioAssay (NCI).

The structures appear in SMILES notation. This is part of a sample that, as a whole, favours compounds with a hit. Of some 83,000 tested, about 20% had one in any assay.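 Treatment: one concentration, 48 hours, 96-well format. Scoring: percent growth, with anything below 10 considered active.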 Active and inactive are the calls of the source.

The subject of this assay is HL-60(TB) leukemia. Description: NCI-60 one-dose screen, 48 h (100 = growth as untreated, 0 = no growth, -100 = all killed). Conditions: 10 µM unless noted.
Consider `O=[N+]([O-])c1ccc(NC(c2ccccc2)c2ccc3cccnc3c2O)cc1` (configuration not stated), for which the growth was -9.64% (active).
`CCC(=O)Oc1ccc(/C(=C(\C)c2ccccc2)c2ccc(OCCN3CCCCC3)cc2)cc1`: the growth is 68.2% (inactive).
As to `CCN1C(=O)C2(Nc3ccccc3S2)c2cc(C)ccc21` (configuration not stated), the growth is 118% (inactive).
With `Cn1c(I)c(C#CCO[Si](C)(C)C(C)(C)C)c(=O)[nH]c1=O`, the growth is -41.2% (active).
As to `C#Cc1ccc(-n2c(/C=C/c3ccc4ccccc4n3)nc3ncccc3c2=O)cc1`, the growth is -34.6% (active).
The result for `CCN1CCCC(N2c3ccccc3Sc3ccccc32)C1` (configuration not stated) reads 93.1% (inactive); that for `COCCn1cc(-c2nc(-c3cn(CCOC)c4ncccc34)cs2)c2ccccc21`, 114% (inactive); that for `COc1nc2c(c(=O)[nH]1)C(c1ccc(Oc3ccnc4cc(Cl)ccc34)c(OC)c1)C=C(c1cc(OC)c(OC)c(OC)c1)N2` (configuration not stated), 97.9% (inactive).
As for `CC1=C(O)C(=O)C(c2c(C)cc(C)c(Br)c2C)=C(O)C1=O`, the growth was 53.4% (inactive).
In the case of `O=C(CNCCN1CCOCC1)N1c2cccc3cccc(c23)N(C(=O)CNCCN2CCOCC2)C1c1cn(-c2ccccc2)nc1-c1cccc([N+](=O)[O-])c1` it was 67.6% (inactive); in that of `COc1cc(C(=O)/C=C/c2c(-c3ccc(F)cc3)nc3ncccn23)cc(OC)c1OC`, 30.9% (inactive); in that of `O=C(CCN1CCCC1)Nc1ccc2c(NCCCCc3ccccc3)c3ccccc3nc2c1`, -62.3% (active).
`CC(C)(C)n1cc(-c2ccnc(NCCNS(=O)(=O)c3ccc(O)cc3)c2)c(-c2cccc(O)c2)n1`: the growth was 101% (inactive).
Consider `N#Cc1c(NC(=O)c2cccs2)[n+]([O-])c2cc(C(F)(F)F)ccc2[n+]1[O-]`, for which the growth was 89% (inactive).
In the case of `COc1ccc(Nc2ncccc2NC(=O)c2cn(Cc3cccc(Oc4ccccc4)c3)nn2)cc1` it was 95.9% (inactive).
Turning to `CCn1cc(C(=O)N/N=C/c2ccc(Br)cc2)c(=O)c2cc(F)c(N3CCNC(C)C3)c(F)c21` (configuration not stated), the growth was 48.7% (inactive).
`Nc1cc2c(cc1N)-c1cc(N)c(N)cc1C2`: the growth is 103% (inactive).
Turning to `Clc1cccc(Nc2nc(Nc3cnc4ccccc4c3)c3[nH]cnc3n2)c1`, the growth was 121% (inactive).
For `Nc1n[nH]c2cccc(C#Cc3cccc(C(=O)Nc4cc(CN5CCOCC5)cc(C(F)(F)F)c4)c3)c12`, the growth is 16.6% (inactive).
For the molecule `COc1ccccc1C(OC(C)=O)OC(C)=O`, the growth was 87% (inactive).
As for `c1ccc(COCC[P+](c2ccccc2)(c2ccccc2)c2ccccc2)cc1`, the growth is -52.2% (active).
For the molecule `O=C(Nc1ccccc1F)Nc1ccccc1Cl`, the growth was 52% (inactive).
For `C=C1C(=O)O[C@H]2[C@H]1CC/C(COC(=O)NCC(C)c1ccc(CC(C)C)cc1)=C\CC[C@@]1(C)O[C@@H]21` (some centres not stated), the growth is -29.8% (active).
Take `O=[N+]([O-])c1cccc(C(F)(F)F)c1`: the growth was 109% (inactive).
In the case of `Cc1cccc(NC(=O)c2sc3nc4c(cc3c2N)CCCC4)c1C`, the growth was 9.11% (active).
For `O=C1/C(=C\c2cn(CC(O)CN3CCCCC3)c3ccccc23)c2ccccc2N1c1c(Cl)cccc1Cl` (configuration not stated), the growth is -36.5% (active).
In the case of `CCN(CC)c1cc(N)c(Cc2c(N)cc(N(CC)CC)cc2Cl)c(Cl)c1` it was -8.28% (active).
